Key:
Details in all cases: concentration: 1 μM,replicates: in singlicate; n = 1
CDK8 = test system: CDK8
CDK9 = test system: CDK9
CDKL1 = test system: CDKL1
CDKL2 = test system: CDKL2
CDKL3 = test system: CDKL3
CDKL5 = test system: CDKL5
CHEK1 = test system: CHEK1
CHEK2 = test system: CHEK2
CIT = test system: CIT
CLK1 = test system: CLK1
CLK2 = test system: CLK2
CLK3 = test system: CLK3
CLK4 = test system: CLK4
CSF1R-autoinhibited = test system: CSF1R-autoinhibited
CSF1R = test system: CSF1R
CSK = test system: CSK
CSNK1A1L = test system: CSNK1A1L
CSNK1A1 = test system: CSNK1A1
CSNK1D = test system: CSNK1D
CSNK1E = test system: CSNK1E
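Also: KINOMEscan kinase panel screen.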

| SMILES | %Inh (CDK8) [%] | %Inh (CDK9) [%] | %Inh (CDKL1) [%] | %Inh (CDKL2) [%] | %Inh (CDKL3) [%] | %Inh (CDKL5) [%] | %Inh (CHEK1) [%] | %Inh (CHEK2) [%] | %Inh (CIT) [%] | %Inh (CLK1) [%] | %Inh (CLK2) [%] | %Inh (CLK3) [%] | %Inh (CLK4) [%] | %Inh (CSF1R-autoinhibited) [%] | %Inh (CSF1R) [%] | %Inh (CSK) [%] | %Inh (CSNK1A1L) [%] | %Inh (CSNK1A1) [%] | %Inh (CSNK1D) [%] | %Inh (CSNK1E) [%] |
| --- | --- | --- | --- | --- | --- | --- | --- | --- | --- | --- | --- | --- | --- | --- | --- | --- | --- | --- | --- | --- |
| N#Cc1cccc(C(=O)NC2CCN(c3ccnc(Nc4ccc(F)cc4)n3)C2)c1 (centres unmarked) [GSK1379708] | 19 | 0 | 8 | 17 | 0 | 6 | 0 | 0 | 11 | 14 | 0 | 0 | 1 | 2 | 1 | 24 | 1 | 0 | 17 | 1 |
| CN1CCN(CCCNc2nccc(-c3c(-c4ccc(F)cc4)nn4cc(C(N)=O)ccc34)n2)CC1 [GW622475] | 19 | 3 | 5 | 31 | 92.6 | 0 | 0 | 1 | 95.2 | 19 | 0 | 0 | 12 | 0 | 22 | 11 | 52 | 95.7 | 97.4 | 99.7 |
| COc1cccc(C2=C(Nc3cccc(Cl)c3)C(=O)NC2=O)c1 [SB-341556] | 0 | 0 | 18 | 12 | 0 | 0 | 14 | 0 | 0 | 69 | 69 | 0 | 55 | 0 | 18 | 0 | 0 | 36 | 10 | 20 |
| Nc1nccc(-c2ccc3c(N)n[nH]c3c2)n1 [GSK1034945] | 13 | 2 | 10 | 18 | 30 | 0 | 0 | 58 | 54 | 98 | 88 | 44 | 95.3 | 0 | 0 | 0 | 5 | 0 | 17 | 29 |
| C[C@@H](Oc1cc(-n2cnc3cc(-c4ccncc4)ccc32)sc1C(N)=O)c1ccccc1Cl [GSK479719] | 12 | 4 | 21 | 33 | 0 | 0 | 4 | 0 | 24 | 73 | 28 | 5 | 68 | 0 | 29 | 0 | 15 | 0 | 17 | 8 |
| O=C(NCC1CC1)c1ccc(-c2cc(C(=O)NC3CC3)ccc2F)cc1 [GW810445] | 62 | 0 | 0 | 0 | 28 | 0 | 0 | 0 | 25 | 0 | 15 | 0 | 0 | 8 | 0 | 0 | 0 | 0 | 0 | 0 |
| CN(c1cccc(CNc2nc(Nc3ccc4c(c3)CC(=O)N4)ncc2C(F)(F)F)c1)S(C)(=O)=O | 0 | 6 | 44 | 55 | 7 | 0 | 0 | 0 | 30 | 63 | 26 | 16 | 47 | 31 | 15 | 0 | 0 | 0 | 7 | 18 |
| FC(F)(F)c1cc(Br)cc(Nc2nccc(-c3cnn4ncccc34)n2)c1 [GW810578] | 2 | 97.8 | 47 | 96.2 | 97.4 | 95.3 | 0 | 17 | 6 | 99.2 | 95.6 | 79 | 85 | 0 | 61 | 17 | 68 | 58 | 91.9 | 75 |
| NC(=O)c1ccc(-c2cc3ncnc(SCC(=O)O)c3s2)cc1 | 0 | 72 | 7 | 0 | 0 | 0 | 0 | 0 | 3 | 82 | 52 | 10 | 87 | 37 | 5 | 0 | 0 | 0 | 3 | 0 |
| COc1cc(Nc2nccc(N3CCC(NC(=O)c4cccc(C#N)c4)C3)n2)cc(OC)c1OC (centres unmarked) [GSK1379751] | 6 | 0 | 0 | 41 | 0 | 0 | 0 | 0 | 8 | 4 | 0 | 0 | 0 | 14 | 28 | 0 | 0 | 0 | 0 | 8 |

— publication PMC5540273 (PLoS ONE, 2017)
